# Laboratory results published in PubChem BioAssay (Tox21).
# “And” between values parts separate entries of the source, which are not always exact repeats. Equal values may be shown once. Inconclusive results are not listed. The source made the active and inactive calls. Calls come from the whole dose curve; as a rule, active = well fitted cell-killing curve with a large enough effect in the repeat runs; inconclusive = weak or mixed curves, or effect the other way; inactive = flat fitted curve, though single readings scatter.
# Assay: qHTS assay to identify small molecule agonists of the androgen receptor (AR) signaling pathway in the presence of an antagonist - cell viability counter screen (AID 1259379); note: nearly all actives have a fitted effect of over 25% in size
# Settings: MDA-kb2 viability, CellTiter-Fluor, 16 h; series mostly up to 92.4 µM
# Excerpt: National Center for Advancing Translational Sciences [NCATS]
# NIH Chemical Genomics Center [NCGC]
# U.S. Environmental Protection Agency [EPA]
# National Institutes of Environmental Health Sciences [NIEHS]
# National Toxicology Program [NTP]
# U.S. Food and Drug Administration [FDA]
# Androgen receptor (AR) is an important member of nuclear receptor family. Its signaling plays a critical role in AR-dependent prostate cancer and other androgen related diseases. Considerable attention has been given in the past decades to develop methods to study and screen for the environmental chemicals that have the potential to interfere with metabolic homeostasis, reproduction, developmental and behavioral functions. Therefore AR binding assay for screening against androgen agonists and antagonists can be used to identify potential endocrine disruptors.
# MDA-kb2 cells (from ATCC, deposited by Wilson et al.) are human breast carcinoma cells that were stably transfected with a luciferase reporter gene under control of the MMTV promoter that contains response elements for both androgen receptor (AR) and glucocorticoid receptor (GR). This particular screening for measuring luciferase reporter gene activity using MDA-kb2 cells against Tox21 10K library compounds is a confirmation study on agonist mode screening in the presence of AR-antagonist compound (Nilutamide) at 3.0uM final concentration. The cytotoxicity of the compounds was tested in parallel by measuring the cell viability using CellTiter-Fluor assay system (Promega, Madison, WI) in the same wells.
# Tox21 Assay Protocol Summary:
# MDA-kb2 cells (cells cultured without CO2) were dispensed at 3,000 cells/well in 4uL of culture medium into white wall/solid-bottom 1536-well plates (Corning Life Sciences, Corning, NY) using a Multidrop Combi (Thermo Fisher Scientific Inc., Waltham, MA) dispenser. The assay plates were incubated at 37C and 0% CO2 for 5hr. One uL of 3.0uM (final concentration) Nilutamide or assay buffer was added using two separate tips of Flying Reagent Dispenser (FRD, Aurora Discovery, San Diego, CA). Then 23nL of compounds dissolved in DMSO at 15 concentrations and positive controls were transferred to the assay plates using a Pintool station (Wako, San Diego, CA). The assay plates were incubated at 37C and 0% CO2 for 16 hr. After 15hr incubation at 37C, 1uL/well CellTiter-Fluor reagent (Promega Corporation) was added to each well of the assay plates using FRD. After 1hr incubation at 37C and 0% CO2, the fluorescence signal was measured using a ViewLux plate reader (PerkinElmer, Shelton, CT).
# Potency is the fitted concentration of half-maximal effect.
row,SMILES,Potency
1,[Cl][Au]([Cl])[Cl],54.5 µM (active)
2,CC(C)=CCOc1ccc(/C=C/C(=O)c2ccc(OCC=C(C)C)cc2OCC(=O)O)cc1,inactive
3,CS(=O)(=O)CCNCc1ccc(-c2ccc3ncnc(Nc4ccc(OCc5cccc(F)c5)c(Cl)c4)c3c2)o1,15 µM (active)
4,CCCCCCCCCCCCCCCCCC[N+](C)(C)C,61.3 µM (active)
5,COc1c(C)c2c(c(O)c1C/C=C(\C)CCC(=O)O)C(=O)OC2,inactive
6,Cc1cc(O)c2ccccc2c1O,26.6 µM (active)
7,CCN1/C(=C/C=C/c2sc3ccccc3[n+]2CC)Sc2ccccc21,1.16 µM (active)
8,O=C1C=CC(=O)N1c1ccc(Cc2ccc(N3C(=O)C=CC3=O)cc2)cc1,48.6 µM (active)
9,Cc1cc(N)c(S(=O)(=O)O)cc1Cl,inactive
10,Nc1c(Cl)cc(Cl)cc1Cl,inactive
11,CCCN(CCC)c1c([N+](=O)[O-])cc(C(F)(F)F)c(N)c1[N+](=O)[O-],60.9 µM (active)
12,CCCCCCCCOC(=O)c1ccc(O)cc1,inactive
13,CCCCCCCC(=O)[O-].CCCCCCCC(=O)[O-].[Zn+2],inactive
14,O=C(Nc1cccc([N+](=O)[O-])c1)c1cc2ccccc2cc1O,3.86 µM (active)
15,O=[N+]([O-])c1cc(Cl)c(Cl)c(Cl)c1Cl,24.2 µM (active)
16,CCOC(=O)c1nc(C(Cl)(Cl)Cl)n(-c2ccc(Cl)cc2Cl)n1,inactive
17,CC(C)OC(=O)c1cc2c(OCC(O)CNC(C)(C)C)cccc2[nH]1 (stereo not given),inactive
18,C=CC(=O)OCC(CO)(COC(=O)C=C)COC(=O)C=C,19.4 µM (active) and 24.3 µM (active)
19,C[C@@H](NCCCc1cccc(C(F)(F)F)c1)c1cccc2ccccc12,29.8 µM (active)
20,Oc1ccc2c(c1)-c1ccccc1C2,inactive

row,SMILES,Potency
1,CCCN(CCC)C(=O)C(CCC(=O)OCCCN1CCN(CCOC(=O)Cc2c(C)n(C(=O)c3ccc(Cl)cc3)c3ccc(OC)cc23)CC1)NC(=O)c1ccccc1 (stereo not given),inactive
2,CC(=O)SC[C@@H](Cc1ccccc1)C(=O)NCC(=O)OCc1ccccc1,inactive
3,CCCCC(CC)CN=C(N)NC(N)=NCCCCCCN=C(N)NC(N)=NCC(CC)CCCC (stereo not given),18.8 µM (active)
4,C[C@H](CCC(=O)O)[C@H]1CC[C@H]2[C@@H]3CC[C@@H]4C[C@H](O)CC[C@]4(C)[C@H]3CC[C@]12C,inactive
5,CN(C/C=C/C#CC(C)(C)C)Cc1cccc2ccccc12,inactive
6,N#CSc1ccc(N)c([N+](=O)[O-])c1,54.8 µM (active)
7,CC(C)(C)c1ccc(C(=O)CCCN2CCC(OC(c3ccccc3)c3ccccc3)CC2)cc1,29.8 µM (active)
8,CCCCc1oc2ccc(NS(C)(=O)=O)cc2c1C(=O)c1ccc(OCCCN(CCCC)CCCC)cc1,21.1 µM (active)
9,Oc1cc2ccccc2c2ccccc12,13.7 µM (active)
10,CCCCCCCCS(=O)C(C)Cc1ccc2c(c1)OCO2 (stereo not given),inactive
11,CN(C)[C@@H]1C(=O)C(C(N)=O)=C(O)[C@@]2(O)C(=O)C3=C(O)c4c(O)cccc4C[C@H]3C[C@@H]12,inactive
12,O=C(Oc1cccc2cccnc12)c1ccccc1,inactive
13,CCCCCCCC[N+](CCCCCCCC)(CCCCCCCC)CCCCCCCC,17.2 µM (active)
14,C=C(C)C(=O)OCC(O)COc1ccc(C(C)(C)c2ccc(OCC(O)COC(=O)C(=C)C)cc2)cc1 (stereo not given),30.6 µM (active)
15,CCCC(c1cc(C(C)(C)C)c(O)cc1C)c1cc(C(C)(C)C)c(O)cc1C,31 µM (active)
16,CC/C(=C(\c1ccc(O)cc1)c1ccc(OCCN(C)C)cc1)c1ccccc1,61.3 µM (active)
17,C=C(C)C(=O)OCC[N+](C)(C)C,inactive
18,O=C(OCC1CO1)C1CCCCC1C(=O)OCC1CO1 (stereo not given),inactive
19,C=CC(=O)OCC(CO)(COCC(COC(=O)C=C)(COC(=O)C=C)COC(=O)C=C)COC(=O)C=C,5.38 µM (active)
20,O=C(Nc1cccc(Cl)c1)OCC#CCCl,54.5 µM (active)
